“And” between values parts separate entries of the source, which are not always exact repeats. Equal values may be shown once. Inconclusive results are not listed. Where a call stands in place of a potency, no number is given. The source made the active and inactive calls. Calls follow the shape of the dose curve; as a rule, active = well fitted cell-killing curve with a large enough effect in the repeat runs; inconclusive = weak or mixed curves, or effect the other way; inactive = no such curve, though single readings can be large or run the other way.
Test: Caspase-3/7 induction in CHO-K1 cells by small molecules, qHTS cell viability counter screen (AID 1346979); also: nearly all actives have a fitted effect of over 35% in size
Details: CellTiter-Fluor fluorescence, 17 h; series mostly up to 92.4 µM
Text: National Center for Advancing Translational Sciences [NCATS]
NIH Chemical Genomics Center [NCGC]
U.S. Environmental Protection Agency [EPA]
National Institutes of Environmental Health Sciences [NIEHS]
National Toxicology Program [NTP]
U.S. Food and Drug Administration [FDA]
Apoptosis is a process of programmed cell death and plays a central role in the development of multicellular organisms. It is a highly regulated process and induces cell death by activating caspases, which are the members of cysteine aspartic acid-specific protease (caspase) family. Caspases involved in apoptosis are classified by their mechanism of action as initiator caspases (caspase-2, -8, -9 and -10) and executioner caspases (caspase-3, -6, and -7). Inhibition of apoptosis results in number of cancers, autoimmune diseases, inflammatory diseases and viral infection. To identify small molecule compounds that induce apoptosis, a homogeneous, luminescent Caspase-Glo 3/7 assay was used. Wild type CHO-K1 cells were used to screen Tox21 libraries for identifying caspase-3/7 activity inducers. Also cytotoxicity of the compounds was tested in parallel by measuring the cell viability using CellTiter-Fluor assay system in the same wells.
Tox21 Assay Protocol Summary:
CHO-K1 cells were dispensed at 1,500 per well in 5uL of culture medium into white solid bottom 1536-well plates (Corning Life Sciences, Corning, NY) using a Multidrop Combi (Thermo Scientific, Waltham, MA) dispenser. The assay plates were incubated at 37 C and 5% CO2 for 5hr, and then 23nL of compounds dissolved in DMSO and positive control were transferred using a Pintool station (Wako, San Diego, CA). The assay plates were incubated at 37C and 5% CO2 for 17hr. For cytotoxicity read, after 16hr incubation at 37C, 1uL CellTiter-Fluor reagent (Promega Corporation, Madison, WI) was added to each well of the assay plates using Flying Reagent Dispenser (FRD, Aurora Discovery, San Diego, CA). After 1hr incubation at 37C and 5% CO2, the fluorescence signal was quantified using a ViewLux plate reader (PerkinElmer, Shelton, CT).
Potency is read from the fitted curve at half-maximal effect.

Compound | Potency
O=C(O)C(Cl)(Cl)Br | inactive
O=C(NC(=O)c1cc(F)c(F)cc1Cl)Nc1cc(F)ccc1N1CCC(C(=O)O)CC1 | inactive
Clc1ccc(Cl)c(Cl)c1 | inactive
CC(C)CCON=O | inactive
CC(CC(C(N)=O)(c1ccccc1)c1ccccc1)N(C)C (stereo not given) | inactive
C[N+]1(CCC(C(N)=O)(c2ccccc2)c2ccccc2)CCCCC1 | inactive
NC(=O)CF | inactive
CCCN(CCOc1c(Cl)cc(Cl)cc1Cl)C(=O)n1ccnc1 | 62.4 µM (active)
CC(C)[C@@H](C(=O)O[C@@H](C#N)c1cccc(Oc2ccccc2)c1)c1ccc(Cl)cc1 | 27.7 µM (active)
CCCSP(=S)(OCC)Oc1ccc(SC)cc1 (stereo not given) | inactive
CCCCCCCCP(=O)(O)O | inactive
C#CC(O)(C=CCl)CC (stereo not given) | inactive
C=CC(=O)NC(C)(C)CC(C)=O | inactive
CN[C@@H](C)[C@H](O)c1ccccc1 | inactive
C=CCN1C[C@H](C)N([C@H](c2ccc(C(=O)N(CC)CC)cc2)c2cccc(OC)c2)C[C@H]1C | inactive
CCCN(CCC)c1c([N+](=O)[O-])cc(C(C)C)cc1[N+](=O)[O-] | inactive
CCCCC1C(=O)NC(=O)N(C2CCCCC2)C1=O (stereo not given) | inactive
COCc1cnc(C2=NC(C)(C(C)C)C(=O)N2)c(C(=O)O)c1 (stereo not given) | inactive
ClCc1ccccc1Cl | inactive
CCc1cnc(C2=NC(C)(C(C)C)C(=O)N2)c(C(=O)O)c1 (stereo not given) | inactive

Compound | Potency
C[C@]12CC[C@H]3[C@@H](CCC4=CC(=O)CC[C@@H]43)[C@@H]1CC[C@@H]2OC(=O)CCc1ccccc1 | inactive
Nc1ccccc1C(=O)OCCc1ccccc1 | inactive
CCN(C(C)=O)c1cccc(-c2ccnc3c(C#N)cnn23)c1 | inactive
O=C1c2ccccc2C(=O)N1SC(Cl)(Cl)Cl | 4.27 µM (active) and 5.45 µM (active)
CC(C)c1ccc(NC(=O)N(C)C)cc1 | inactive
O=C(N/N=C/c1ccc([N+](=O)[O-])o1)c1cc([N+](=O)[O-])cc([N+](=O)[O-])c1O | 23.7 µM (active)
Cc1ncc(C[n+]2csc(CCO)c2C)c(N)n1 | inactive
SCc1ccccc1 | inactive
CCCCC#N | inactive
C#C[C@]1(O)CC[C@H]2[C@@H]3CCC4=CC(=O)CCC4=C3C=C[C@@]21CC | 26.6 µM (active)
CCOP(=O)(O)C(N)=O | inactive
O=C(Cc1ccccc1)OCCc1ccccc1 | inactive
CCNC(=O)NC(=O)/C(C#N)=N/OC | inactive
CCCC[P+](CC)(CCCC)CCCC (tested in a mixture with another compound) | inactive
COc1cc(C[C@@H](C)N)c(OC)cc1Br | inactive
C[N+](C)(C)CC1CO1 (stereo not given) | inactive
Cc1ccc(N)c(C)c1 | inactive
CN(C)c1ccc(N=O)cc1 | 7.72 µM (active) and 8.63 µM (active)
COC1CC(=C(c2cccs2)c2cccs2)C[N+](C)(C)C1 (stereo not given) | inactive
CCCC(C)(COC(N)=O)COC(=O)NC(C)C (stereo not given) | inactive

From PubChem BioAssay (Tox21)
